The values below come from PubChem BioAssay.

Assay [1] is described as follows: sensitizers of A549 cells to miR-34 induction, primary screen, imaging, A549 dox-inducible miR-34, nuclei and caspase counts (AID 1347080). The settings on record: A549 miR-34 inducible, Hoechst nuclei count, 48 h.
Assay [2] in a line: survival rescue of mitochondrial mutant cells in low glucose, primary screen, MELAS cybrids, Rieske KO mouse fibroblasts, CellTiter-Glo (AID 1508586;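 active = mean z-score across replicates of 1.96 or higher in either the MELAS or the Rieske mutant cell line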;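 also: z relative to plate mean and SD of compound and empty wells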). Background: ATP-based viability assays read luminescence as a measure of living cells.
Where [3] appears, read: stronger effect = lower value, cell number ratio, induced over uninduced.
[4] abbreviates: measured here: relative caspase fold change +Dox/-Dox.
[5] abbreviates: measured here: total cells with miR-34 induction, stronger effect = lower value.
The mark [6] stands for this setting: measured here: total cells without miR-34 induction.
[7] abbreviates: MELAS cybrid survival, CellTiter-Glo 48 h, stronger effect = higher value.
Where [8] appears, read: Rieske KO mouse fibroblast survival, CellTiter-Glo 72 h.

Several values for one entry are separate records, joined by “and”; a condition that tells them apart may be missing. Equal entries are not always repeated. Activity calls are given as the source filed them.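 The calls were made as follows, unless noted: active = compounds whose cell count with miR-34 switched on is under 0.7 times the count with it off; inactive = the rest.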 Where a SMILES comes first, the peptide text is derived from it. The star is where a group is joined. Cbz = O=C(OCc1ccccc1)*
Also: test concentration not given here.

Regarding `CCC1C(=O)N(C)c2cnc(Nc3ccc(C(=O)NC4CCC(N5CCN(CC6CC6)CC5)CC4)cc3OC)nc2N1C(C)C` (stereo unspecified), the results for the fold change in assay [1] (setting [3]) and in assay [1] (setting [4]) were 1.2 (inactive) and 0.875, respectively. The cell count in assay [1] (setting [5]) was found to be 1460; in assay [1] (setting [6]), 1210. In addition, the figures for the z-score in assay [2] (setting [7]) and in assay [2] (setting [8]) were 6.19 (active) and -4.08, respectively.

Consider `CCC(Nc1ncnc2nc[nH]c12)c1nc2cccc(F)c2c(=O)n1-c1ccccc1` (stereo unspecified), for which the fold change in assay [1] (setting [3]) is 0.873 (inactive); in assay [1] (setting [4]), 0.869. Further, the cell count in assay [1] (setting [5]) was 6860; in assay [1] (setting [6]), 7860. For the same compound, the z-score was -0.15 (inactive) in assay [2] (setting [7]) and 0.351 in assay [2] (setting [8]).

On to `COC1CC2CCC(C)[C@@](O)(O2)C(=O)C(=O)N2CCCCC2C(=O)OC(C(C)CC2CCC(OCCO)C(OC)C2)CC(=O)C(C)C=C(C)C(O)C(OC)C(=O)C(C)CC(C)C=CC=CC=C1C` (stereo partly specified), for which the fold change is 1.03 (inactive) in assay [1] (setting [3]) and 1 in assay [1] (setting [4]). Also, the results for the cell count in assay [1] (setting [5]) and in assay [1] (setting [6]) were 4550 and 4420, respectively. Also, the z-score in assay [2] (setting [7]) is 0.115 (inactive); in assay [2] (setting [8]) it was 1.87.

With `N#Cc1ccc2[nH]c(O)c(-c3ccc(CN4CCOCC4)cn3)c2c1`, the fold change in assay [1] (setting [3]) was 0.757 (inactive); in assay [1] (setting [4]), 0.717. Besides, the cell count in assay [1] (setting [5]) came out at 2200; in assay [1] (setting [6]), 2900. In addition, the values for the z-score in assay [2] (setting [7]) and in assay [2] (setting [8]) were 1.12 (inactive) and -0.87, respectively.

`CC1(C)SC2C(NC(=O)C(NC(=O)N3CCNC3=O)c3ccccc3)C(=O)N2C1C(=O)O` (stereo unspecified): the fold change in assay [1] (setting [3]) was 0.905 (inactive); in assay [1] (setting [4]), 1.06. Further, the cell count in assay [1] (setting [5]) was found to be 8030; in assay [1] (setting [6]), 8880. Besides, the results for the z-score in assay [2] (setting [7]) and in assay [2] (setting [8]) were -0.162 (inactive) and -0.16, respectively.

As for `C[C@]12C=CC(=O)C=C1CC[C@@H]1[C@H]2C(O)C[C@@]2(C)[C@H]1CC[C@@]2(O)C(=O)CO` (stereo partly specified), the fold change in assay [1] (setting [3]) was 0.833 (inactive); in assay [1] (setting [4]), 1.24. Further, the cell count was found to be 4970 in assay [1] (setting [5]) and 5970 in assay [1] (setting [6]). Also, the figures for the z-score in assay [2] (setting [7]) and in assay [2] (setting [8]) were -0.42 (inactive) and -1.24, respectively.

As for `CCN=C1N[C@@H]2C(O)C(O)C(CO)O[C@@H]2S1` (stereo partly specified), the fold change in assay [1] (setting [3]) was 0.935 (inactive); in assay [1] (setting [4]) it was 0.487. Moreover, the cell count is 8710 in assay [1] (setting [5]) and 9320 in assay [1] (setting [6]). Moreover, the z-score was -0.533 (inactive) in assay [2] (setting [7]) and -0.988 in assay [2] (setting [8]).

Consider `CCn1cc(NC(=S)Nc2cc(Cl)ccc2OC)c(C(N)=O)n1`, for which the values for the fold change in assay [1] (setting [3]) and in assay [1] (setting [4]) were 0.929 (inactive) and 0.479, respectively. In addition, the cell count in assay [1] (setting [5]) amounted to 8480; in assay [1] (setting [6]), 9130. In addition, the z-score is -0.357 (inactive) in assay [2] (setting [7]) and 0.0626 in assay [2] (setting [8]).

Consider `CN(C)Cc1ccc(S(=O)(=O)n2ccc(C=CC(=O)NO)c2)cc1`, for which the fold change in assay [1] (setting [3]) was 0.784 (inactive); in assay [1] (setting [4]), 0.443. Also, the cell count was 1500 in assay [1] (setting [5]) and 1910 in assay [1] (setting [6]). Moreover, the values for the z-score in assay [2] (setting [7]) and in assay [2] (setting [8]) were -0.566 (inactive) and -0.298, respectively.

In the case of `O=C1NC(=O)C(=Cc2ccc3c(c2)OC(F)(F)O3)S1`, the figures for the fold change in assay [1] (setting [3]) and in assay [1] (setting [4]) were 0.912 (inactive) and 0.633, respectively. The cell count turned out to be 8930 in assay [1] (setting [5]) and 9790 in assay [1] (setting [6]). For the same compound, the values for the z-score in assay [2] (setting [7]) and in assay [2] (setting [8]) were -0.318 (inactive) and -0.248, respectively.

For the compound `CN1[C@@H]2CC[C@@H]1CC(OC(=O)C(O)c1ccccc1)C2` (stereo partly specified), the figures for the fold change in assay [1] (setting [3]) and in assay [1] (setting [4]) were 0.924 (inactive) and 0.78, respectively. Also, the results for the cell count in assay [1] (setting [5]) and in assay [1] (setting [6]) were 8330 and 9020, respectively. Further, the z-score was -0.279 (inactive) in assay [2] (setting [7]) and -0.173 in assay [2] (setting [8]).

For `CN(C)CCCCC(=O)Nc1ccc(NC(=S)NC(=O)c2ccc(C(C)(C)C)cc2)cc1`, the fold change was 1.13 (inactive) and 1.1 (inactive) in assay [1] (setting [3]); 0.871 and 0.667 in assay [1] (setting [4]). Moreover, the cell count in assay [1] (setting [5]) is 4160 and 3360; in assay [1] (setting [6]), 3670 and 3070. In addition, the z-score in assay [2] (setting [7]) was 0.0334 (inactive); in assay [2] (setting [8]), -0.0265.

With `Cc1cc2c(F)c(Oc3ncnn4cc(OCC(C)O)c(C)c34)ccc2[nH]1` (stereo unspecified), the fold change was 1.07 (inactive) in assay [1] (setting [3]) and 0.907 in assay [1] (setting [4]). The results for the cell count in assay [1] (setting [5]) and in assay [1] (setting [6]) were 4250 and 3990, respectively. For the same compound, the z-score was -0.638 (inactive) in assay [2] (setting [7]) and 0.759 in assay [2] (setting [8]).

Turning to `CC(Oc1cc(-n2cnc3ccc(CN4CCN(C)CC4)cc32)sc1C(N)=O)c1ccccc1C(F)(F)F` (stereo unspecified), the fold change in assay [1] (setting [3]) is 1.2 (inactive); in assay [1] (setting [4]), 0.688. Besides, the cell count in assay [1] (setting [5]) was determined as 1290; in assay [1] (setting [6]), 1080. The figures for the z-score in assay [2] (setting [7]) and in assay [2] (setting [8]) were 0.375 (inactive) and 1.78, respectively.

Turning to `CCCC(=O)Nc1cccc(NC(=O)c2ccccc2Br)c1`, the figures for the fold change in assay [1] (setting [3]) and in assay [1] (setting [4]) were 0.957 (inactive) and 0.928, respectively. For the same compound, the cell count in assay [1] (setting [5]) worked out at 7570; in assay [1] (setting [6]) it was 7910. Further, the z-score in assay [2] (setting [7]) is -0.112 (inactive); in assay [2] (setting [8]) it was -0.0371.

`Cc1cc2c(C(=O)NCC(C)c3ccccc3)c(O)c(O)cc2c(O)c1-c1c(C)cc2c(C(=O)NCC(C)c3ccccc3)c(O)c(O)cc2c1O` (stereo unspecified): the fold change in assay [1] (setting [3]) is 1.07 (inactive); in assay [1] (setting [4]), 0.503. Further, the cell count stood at 2050 in assay [1] (setting [5]) and 1910 in assay [1] (setting [6]). Moreover, the z-score in assay [2] (setting [7]) was -0.836 (inactive); in assay [2] (setting [8]), -6.52.

For the compound `CC(=O)[C@H]1CC[C@H]2[C@@H]3C=CC4=CC(=O)CC[C@@]4(C)[C@H]3CC[C@]12C`, the fold change in assay [1] (setting [3]) was 0.894 (inactive); in assay [1] (setting [4]), 0.952. Further, the values for the cell count in assay [1] (setting [5]) and in assay [1] (setting [6]) were 7680 and 8580, respectively. Further, the z-score in assay [2] (setting [7]) is -0.0223 (inactive); in assay [2] (setting [8]) it was -0.212.

As for `N#CC(=C(N)Sc1ccc(N)cc1)c1ccccc1C(F)(F)F`, the fold change in assay [1] (setting [3]) was 0.906 (inactive); in assay [1] (setting [4]), 0.881. Further, the cell count in assay [1] (setting [5]) stood at 4690; in assay [1] (setting [6]), 5170. The z-score in assay [2] (setting [7]) is -0.31 (inactive); in assay [2] (setting [8]), 0.82.

Turning to `CC(C)NCC(C(=O)N1CCN(c2ncnc3c2C(C)CC3O)CC1)c1ccc(Cl)cc1` (stereo unspecified), the values for the fold change in assay [1] (setting [3]) and in assay [1] (setting [4]) were 1.1 (inactive) and 0.724, respectively. Also, the cell count in assay [1] (setting [5]) amounted to 7580; in assay [1] (setting [6]), 6900. The z-score was -0.408 (inactive) in assay [2] (setting [7]) and 0.0437 in assay [2] (setting [8]).

`Nc1cc(F)ccc1NC(=O)C=Cc1cnn(CC=Cc2ccccc2)c1`: the figures for the fold change in assay [1] (setting [3]) and in assay [1] (setting [4]) were 0.91 (inactive) and 0.53, respectively. The results for the cell count in assay [1] (setting [5]) and in assay [1] (setting [6]) were 6990 and 7680, respectively. In addition, the z-score was -0.402 (inactive) in assay [2] (setting [7]) and -2.77 in assay [2] (setting [8]).

As for `CC(C)CC(C=O)NC(=O)C(CC(C)C)NC(=O)C(CC(C)C)NC(=O)OCc1ccccc1` (stereo not drawn) (Cbz-Leu-Leu-Leu-aldehyde; configuration not given here), the values for the fold change in assay [1] (setting [3]) and in assay [1] (setting [4]) were 0.872 (inactive) and 0.735, respectively. In addition, the cell count is 2300 in assay [1] (setting [5]) and 2640 in assay [1] (setting [6]). Besides, the results for the z-score in assay [2] (setting [7]) and in assay [2] (setting [8]) were -0.114 (inactive) and -3.43, respectively.
